A selection: hits, their analogues and other compounds. The true share with any hit is near 3.5%.
MITF primary = human MITF inhibition, primary screen. O75030. AlphaScreen MITF homodimerization, bead proximity signal. inhibition, % at 2.6 µM. 650,000 compounds, 0.91% hits; in the data active = inhibition above about 50%;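 note: 0% = vehicle wells with protein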
FBW7 activator = human FBW7 E3 ligase activation, primary screen. Q969H0. normalized activity (activation), % at 26.1 µM. 650,000 compounds, 0.13% hits. AlphaScreen FBW7–phospho-cyclin E peptide binding, activator screen; in the data active = normalized activity above about 1.9%;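 note: purified mutant Fbw7 with reduced substrate affinity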
Target sequence (Q969H0 whole entry, looked up): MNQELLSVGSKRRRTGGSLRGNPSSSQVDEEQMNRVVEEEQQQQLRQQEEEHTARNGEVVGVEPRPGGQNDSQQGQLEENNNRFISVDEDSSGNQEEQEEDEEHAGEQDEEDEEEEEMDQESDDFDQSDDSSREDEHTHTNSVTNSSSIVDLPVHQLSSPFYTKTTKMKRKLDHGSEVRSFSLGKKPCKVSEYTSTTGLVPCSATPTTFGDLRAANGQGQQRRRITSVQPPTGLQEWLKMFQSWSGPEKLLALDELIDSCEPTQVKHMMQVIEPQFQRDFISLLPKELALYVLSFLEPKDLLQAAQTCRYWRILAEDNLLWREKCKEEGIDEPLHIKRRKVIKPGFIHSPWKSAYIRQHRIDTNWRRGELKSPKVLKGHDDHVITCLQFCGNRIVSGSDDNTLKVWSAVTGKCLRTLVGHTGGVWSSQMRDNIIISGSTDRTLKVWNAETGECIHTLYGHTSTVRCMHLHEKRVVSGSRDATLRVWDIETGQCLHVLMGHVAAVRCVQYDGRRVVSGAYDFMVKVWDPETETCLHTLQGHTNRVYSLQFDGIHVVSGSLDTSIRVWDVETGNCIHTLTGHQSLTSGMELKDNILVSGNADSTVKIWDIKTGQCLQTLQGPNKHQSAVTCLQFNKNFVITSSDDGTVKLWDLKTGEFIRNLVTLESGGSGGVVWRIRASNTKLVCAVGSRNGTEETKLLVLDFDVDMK
GPR151 ag = activators of human GPR151; activation, % at 11.2 µM; 650,000 compounds, 1% hits; Q8TDV0; PathHunter beta-arrestin GPR151 cells, luminescence; in the data active = activation above about 4.9%;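 note: 0% = median of compound wells and 100% = cells with positive control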
TEAD-YAP block = TEAD-YAP interaction inhibition. AID 1259422. HEK-TIYL cells, TEAD-Gal4/YAP UAS-luciferase luminescence. 640,000 compounds, 1.4% hits. inhibition, % at 9.12 µM; in the data active = inhibition above about 32%;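 note: 0% = median of test compound wells and 100% = reference inhibitor wells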
Numbers without * were called inactive.

SMILES	MITF primary	FBW7 activator	GPR151 ag	TEAD-YAP block
N#CC1=C(N)N(c2sc3c(c2C#N)CCCCC3)C2=C(C(=O)CCC2)C1c1ccccc1 (centres undefined)	0	0	1	14
COc1ccc(C(CC(=O)O)NC(=O)COc2cc(C)ccc2C)cc1OC (centres undefined)	3	2.9*	-1	5
Cc1ccc(Cn2c(NCCO)nc3c2c(=O)n(C)c(=O)n3C)cc1	-6	0	0	42*
Cn1c(Nc2nccc(Nc3ccc(N4CCOCC4)cc3)n2)nc2ccccc21	22	0	4	54*
COc1ccc(/C=C2/SC(=O)N(CCCC(=O)Nc3cccc(O)c3)C2=O)cc1	-3	0	0	66*
CCN(CC)c1ccc(/C=C2\SC(=S)NC2=O)cc1	24	0	-1	5
Cc1cc([N+](=O)[O-])nn1CC(=O)NCc1ccc(F)cc1C(F)(F)F	10	0	-1	44*
Nn1c(SCC(=O)NC2CCCc3ccccc32)nnc1C(F)(F)F (centres undefined)	9	0	1	34*
Cn1c(=O)c(=O)n(C)c2cc(S(=O)(=O)CCC(=O)NCc3ccccn3)ccc21	0	0	1	-4
Cc1cc(C(=O)COC(=O)c2n[nH]c3ccccc23)c(C)n1Cc1cccs1	-14	0	1	74*
Cc1c(Cl)cccc1S(=O)(=O)N1CCC(Cn2c(C)nc3ccccc32)CC1	6	0	1	36*
Nc1ccc2cc3ccc(N)cc3nc2c1	75*	0	0	4
CCN(CC)C(=O)C1CCCN(c2nc(NCCN(C(C)C)C(C)C)c3ncn(-c4ccccc4)c3n2)C1 (centres undefined)	7	0	-1	41*
CN(CCCCN1CCOCC1)c1nc2nonc2nc1N1CCCCC1	5	0	3	-3
Cc1cccc(NC(=O)CSc2nnc3sc4ccccc4n23)c1	-1	1	1	0
COc1ccc(N=c2scc(-c3ccccc3)n2CCO)cc1	-3	0	2	-24
Cc1ccccc1C(=O)Nc1noc2ccccc12	-2	0	-12	43*
COc1ccc(NC(=O)c2sc3nc(N)c(C#N)cc3c2N)cc1	18	18*	2	-30
Cn1cc(C(=O)N2CCN(c3ccccc3Cl)CC2)c2ccccc2c1=O	8	0	0	43*
Cc1cc(C)c(OCC(=O)N/N=C/c2ccccc2O)c(C)c1	0	0	1	-4
Cc1cccc(NC2=C(N3CCCC3)C(=O)c3ccccc3C2=O)c1	11	-1	1	-2
CC(C)OCCCNC(=O)c1ccc(CN2CCc3ccccc3C2)cc1	15	2.0*	0	11
O=C1CCCN1CCCNc1nc(Nc2ccc(N3CCOCC3)cc2)nc2c1ncn2-c1ccsc1	-1	0	-1	59*
CCOc1ccc(-n2c(SCC(=O)N3CCCC3)nc3c(sc(=S)n3-c3ccc(CC)cc3)c2=O)cc1	3	0	-1	-9
COC(=O)CSC1=C(C#N)C(c2cccc(F)c2)CC(=O)N1 (centres undefined)	20	0	1	46*
SMILES	MITF primary	FBW7 activator	GPR151 ag	TEAD-YAP block
CC(=O)Nc1ccc(N2CCCCC2)c(C(=O)Nc2cccc(C)c2)c1	12	0	-1	4
COc1cc2nc3c4ccccc4n(C(C)C)c3nc2cc1OC	-49	3.7*	-2	2
COc1cc2cc(CN(CCN(C)C)C(=O)NCc3ccccc3)c(=O)[nH]c2cc1OC	15	0	0	-5
C=CCn1c(-c2ccc(Br)cc2)cnc1SCC(=O)Nc1cc(C)on1	3	-1	0	19
COc1cccc(CN2CCN(S(=O)(=O)c3cccc([N+](=O)[O-])c3)CC2)c1	12	0	-1	2
CC(C)n1cnc2c(NC3CCN(Cc4ccccc4)CC3)nc(Cl)nc21	-2	0	1	47*
COc1cc(CC(=O)O)c(OC)cc1Br	-17	0	0	1
Cc1ccc2nc(NC(=O)c3cccc4ccccc34)sc2c1	14	0	1	37*
CCOc1ccc2c(c1)sc(=NC(=O)c1ccc([N+](=O)[O-])o1)n2C	2	0	-1	-4
O=C1/C(=C\c2cccs2)SC(=S)N1CN1CCOCC1	-6	0	0	-1
COc1cc(/C=C2/C(=O)NC(=O)N(Cc3ccco3)C2=O)ccc1OCC(=O)O	77*	0	3	7
COc1cc(C2Nc3ccc4ncccc4c3C3=C2C(=O)CCC3)ccc1OC(C)=O (centres undefined)	-3	0	0	52*
Cc1c(C(=O)N(C)C(C)c2ccon2)sc2ncnc(NCc3ccco3)c12 (centres undefined)	17	1	0	5
CC(=O)c1ccc(N=c2oc3cc(O)ccc3cc2C(N)=O)cc1	-5	0	-2	60*
COC(=O)c1ccc(CN2CCC(NCc3cccnc3)CC2)cc1	-10	0	-2	-3
CC(C)NC(=O)NC(=O)Cn1nc(C(=O)O)c2ccccc2c1=O	-10	0	-2	0
CC(=O)Nc1cccc(-c2cnc3c(NCC(C)C)nccn23)c1	11	0	-2	65*
O=C(COc1cccc(-c2nc(Nc3ccc4[nH]ncc4c3)c3ccccc3n2)c1)Nc1cccnc1	13	0	0	37*
Cn1cc(-c2ccc3cnc(Nc4ccc(-c5ccc(N6CCOCC6)nc5)cc4)nc3c2Cl)cn1	2	0	0	18
Cc1nc(SCc2ccccc2)n[nH]1	-3	0	1	3
Cc1cc2nc3c(=O)[nH]c(=O)[nH]c3nc2c([N+](=O)[O-])c1N	68*	-1	1	2
CCC(=O)Nc1ccc(I)cn1	13	0	0	5
COc1cccc2cc(C(=O)Oc3cccc4cccnc34)c(=O)oc12	1	0	0	1
O=c1c(C=NC2CC2)c(O)n(C2CCCCC2)c(=O)n1C1CCCCC1	-4	1	-1	5
Nc1cc[n+](CC(=O)c2ccc3c(c2)OCCO3)cc1	0	0	0	49*
SMILES	MITF primary	FBW7 activator	GPR151 ag	TEAD-YAP block
CCC(C)n1c(SCc2ccccc2F)nc2ccsc2c1=O (centres undefined)	7	0	0	-6
COc1ccc(NC(=O)CN2C(=O)c3ccc([N+](=O)[O-])cc3C2=O)c([N+](=O)[O-])c1	-1	0	-1	12
Cc1cc(C)c(C=Nc2ccccc2C(N)=O)c(C)c1	-3	0	1	10
COc1ccc2cc(C(=O)N3CCC(O)(c4ccccn4)CC3)[nH]c2c1	1	1	0	10
O=c1cc(N2CCCCC2)[nH]c(=O)n1Cc1ccc(F)cc1	8	0	0	1
CC1CCCCC1Nc1cnn(C23CC4CC(CC(CC(=O)O)(C4)C2)C3)c(=O)c1Cl (centres undefined)	9	0	0	9
Oc1ccc(Nc2nccn3c(-c4cccc(F)c4)cnc23)cc1	-2	0	-1	65*
COC(=O)C1=CN(Cc2ccc(OC)cc2)C=C(C(=O)OC)C1c1ccc(OC)c(OCc2ccccc2)c1	-3	0	-1	50*
COc1ccccc1-n1c(C)cc(/C=C2\C(=N)N3N=CSC3=NC2=O)c1C	20	0	1	75*
